AID923: qHTS Assay for Allosteric/Competitive Inhibitors of Caspase-1: Spectroscopic Profiling in AFC Spectral Region | hit rate 1.1% among 75,000 | Potency, µM (titrated, usually from 57.5 µM), for the others: at the top dose fluorescence increase, most hits filed as activators | compound fluorescence, AFC spectral region (405/520 nm) | AID 923, 2007; note: potency is the fitted concentration of half-maximal effect; 0% is about no effect
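Baseline compound fluorescence (AFC region, 405 nm ex/520 nm em) taken from the intercept of kinetic reads with 50 nM caspase-1 and 5 uM Ac-WEHD-AFC; normalized to an on-plate AFC standard curve; compounds titrated up to 57 uM.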
HSD17B inh: inhibitors of human HSD17B10 dehydrogenase | Q99714 | recombinant HSD17B10, NADH fluorescence kinetic | Potency, µM (doses to about 57.1 µM), for the others: at the top dose activity change, negative = inhibition, hits mostly inhibitors | hit rate 7.6% among 75,000 | AID 893;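 note: the protocol describes HADH2 (HSD17B10) and not the HSD17B4 of the title; potency is the fitted concentration of half-maximal effect; % is set by controls: 0 for no effect and ±100 for the full control effect; nearly all actives have a fitted effect of over 70% in size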
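20 nM HADH2, pH 9.0 Tris/Tween; cpd preinc 15 min RT; start w/ 1 mM NAD+ + 90 uM b-hydroxybutyryl-CoA; kinetic fluor ex360/em450 q30s x 4 min; delta last-first.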
HADH2 inh: inhibitors of human HADH2 dehydrogenase | Q99714 | recombinant HADH2, NADH fluorescence, beta-hydroxybutyryl-CoA | Potency, µM (doses to about 57.1 µM), for the others: at the highest dose activity change, negative = inhibition, most hits filed as inhibitors | hit rate 3.4% among 73,000; note: potency is the fitted concentration of half-maximal effect; % is set by controls: 0 for no effect and ±100 for the full control effect; nearly all actives have a fitted effect of over 60% in size
Target sequence (Q99714 whole entry, looked up, one chain of several): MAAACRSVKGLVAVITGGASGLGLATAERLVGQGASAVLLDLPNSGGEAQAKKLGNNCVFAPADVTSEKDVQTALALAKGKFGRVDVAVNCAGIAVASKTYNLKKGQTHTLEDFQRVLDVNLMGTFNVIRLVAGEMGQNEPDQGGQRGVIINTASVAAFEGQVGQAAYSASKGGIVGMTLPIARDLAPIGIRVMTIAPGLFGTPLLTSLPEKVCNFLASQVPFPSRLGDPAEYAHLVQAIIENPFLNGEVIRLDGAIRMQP
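Read-out: 360 nm excitation, 450 nm emission, kinetic over 4 min. Conditions: His-tagged human HADH2 20 nM, pH 9.0 Tris with Tween-20, 1 mM NAD+, 90 uM beta-hydroxybutyryl-CoA.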
4MU fluor: 4-MU region autofluorescence; compound autofluorescence, 340/450 nm, 4-MU equivalents; active compounds read high; AID 589; max dye-equivalent concentration, M; hit rate 11% among 59,000; in the data active = max dye-equivalent concentration above about 10 nM; inconclusive = mostly about 1.1 nM to 9.6 nM
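Compounds in 100 mM Tris, pH 8.0, sat 15 min at room temperature before fluorescence was read at 340 nm excitation/450 nm emission; a per-plate six-point 4-MU standard curve converted signals to dye-equivalent concentration at each compound concentration.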
CRE Fsk mod: modulators of forskolin-stimulated CRE signaling in CHO cells | Potency, µM (doses to about 38.2 µM), for the others: top-dose activity change, negative = inhibition, usual class: activators | CHO CRE-bla reporter (cAMP response element driving beta-lactamase), forskolin EC10, beta-lactamase ratio | hit rate 2.5% among 71,000; active = well fitted activation curve with a large enough effect in the signal ratio, with a control signal flat, not every such curve was filed as active; inconclusive = small, poorly fitted or top-dose-only effect, or effect the other way, or a change in a side signal; the % refers to the signal ratio; note: potency is the fitted concentration of half-maximal effect; % of control where 0% means no effect
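CRE-bla CHO cells stimulated with EC10 NKH 477 (water-soluble forskolin) and compound titrations, 3 h at 37C; beta-lactamase read with CCF4 after 2 h at room temperature. Activity from 460/530 nm emission ratio, AC50 values for positive or negative modulation.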
A350 fluor: compounds fluorescent in Alexa 350 spectral region. Compound autofluorescence, 340/450 nm, Alexa 350 dye-equivalents; active compounds read high. max dye-equivalent concentration, M. hit rate 11% among 59,000. AID 590; in the data active = max dye-equivalent concentration above about 10 nM; inconclusive = mostly about 1.1 nM to 9.6 nM
Active calls of the source: *; ! = repeats disagree; [ ] = dose if it differs, or a comment. This is a sample that favours compounds with a hit; in the whole collection about 14% have one here. Unless noted, calls come from the whole dose curve; as a rule, active = well fitted curve in the direction sought with a large enough effect; inconclusive = small, poorly fitted or top-dose-only effect, or another doubt; inactive = no such curve, though single readings can be large; an effect the other way counts as inactive or inconclusive.

COC(=O)c1ccc(C(NC(=O)OCc2ccccc2)/C(F)=C/[C@@H](C)C(=O)NCCO)cc1 (stereo not given in full) was read as AID923 -1%, HSD17B inh -2%, HADH2 inh 8% and CRE Fsk mod -6%.
Cc1ccc(-c2nc3c(=O)n(C)c4ccccc4c3o2)cc1 was read as AID923 0%, HSD17B inh 6.3µM*, HADH2 inh inconclusive, 4MU fluor 1.2e-07M*, CRE Fsk mod inconclusive and A350 fluor 1e-07M*.
For COc1ccc(N2CCN(C(=O)CN3C(=O)C4CC=CCC4C3=O)CC2)cc1 (stereo not given) the results were AID923 0%, HSD17B inh 25µM*, HADH2 inh -22%, 4MU fluor 3.2e-07M*, CRE Fsk mod 2% and A350 fluor 4e-07M*.
`Cn1c(SCCOc2ccc(Cl)cc2)nnc1-c1ccncc1` gave AID923 0%, HSD17B inh -5%, HADH2 inh 4%, 4MU fluor inactive, CRE Fsk mod 9% and A350 fluor inactive.
Cc1ccc(-c2nnc3n2N=C(c2ccc(Br)cc2)CS3)cc1 was read as AID923 -1%, HSD17B inh -26%, HADH2 inh 7% and CRE Fsk mod 10µM*.
`N#Cc1cccc(NC(=O)N2CCCC3(CCN(S(=O)(=O)c4ccccc4)CC3)C2)c1` gave AID923 2%, HSD17B inh 1%, HADH2 inh 0%, 4MU fluor inactive, CRE Fsk mod -4% and A350 fluor inactive.
Screening c1ccc(COCc2ccccc2)cc1 returned AID923 0%, HSD17B inh 2%, HADH2 inh 4% and CRE Fsk mod -4%.
For CCOC(=O)C1=C(NC(=O)c2ccc(Br)o2)Nc2ccccc2N=C1 the results were AID923 -1%, HSD17B inh 2%, HADH2 inh 2%, 4MU fluor inactive, CRE Fsk mod -2% and A350 fluor inactive.
Screening CC(C)=CCc1c(O)cc2occ(-c3ccc4c(c3)OCO4)c(=O)c2c1O returned AID923 1% and HSD17B inh 7%.
Screening Cc1ccc(S(=O)(=O)N(c2ccccc2)C2CCS(=O)(=O)C2)cc1 (stereo not given) returned AID923 0%, HSD17B inh 6%, HADH2 inh 15%, 4MU fluor inactive, CRE Fsk mod -1% and A350 fluor inactive.
Cc1ccc2oc(=O)c3cc(C(=O)N4CCN(C(=O)c5ccco5)CC4)sc3c2c1 was read as AID923 0%, HSD17B inh -19%, HADH2 inh 1% and CRE Fsk mod inconclusive.
Screening O=C(Nc1ccccc1-c1nnn(CC(=O)N2CCCc3ccccc32)n1)c1ccco1 returned AID923 0%, HSD17B inh 32µM*, HADH2 inh -11%, 4MU fluor inactive, CRE Fsk mod 29% and A350 fluor inactive.
Screening CCOc1ccc(-c2nc(-c3ccc(OC)cc3)no2)cc1OCC returned AID923 -1%, HSD17B inh inconclusive, HADH2 inh -8%, 4MU fluor inactive, CRE Fsk mod -3% and A350 fluor inactive.
CCOc1ccc(C2C3=C(CCCC3=O)Nc3nc(C(F)(F)F)nn32)cc1OC (stereo not given) was read as AID923 1%, HSD17B inh 25µM*, HADH2 inh inconclusive, 4MU fluor 7.5e-08M*, CRE Fsk mod 22% and A350 fluor 6.8e-08M*.
For Cc1cc(C)c(NC(=O)CS(=O)CC(=O)NCC2CCCO2)c(C)c1 (stereo not given) the results were AID923 2%, HSD17B inh -2%, HADH2 inh 0%, 4MU fluor inactive, CRE Fsk mod -5% and A350 fluor inactive.
For COC(=O)c1cc(OC)c(OC)cc1NC(=O)CC1CCCCC1 the results were AID923 -1%, HSD17B inh 25µM*, HADH2 inh 138%, 4MU fluor 1.2e-08M*, CRE Fsk mod inconclusive and A350 fluor 1.2e-08M*.
